Test results published in PubChem BioAssay (Tox21).
Inconclusive results are not listed. Where a call stands in place of a potency, no number is given. Unmarked numbers belong to inactive results. The source made the active and inactive calls. Calls follow the shape of the dose curve; as a rule, active = well fitted cell-killing curve with a large enough effect in the repeat runs; inconclusive = weak or mixed curves, or effect the other way; inactive = flat fitted curve, though single readings scatter.

Key:
[1] = cAMP Responsive Elements (CRE) small molecule antagonists, cell-based qHTS assay: qHTS cell viability counter screen (AID 2060913); also: nearly all actives have a fitted effect of over 40% in size
Summary of the method: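 Cytotoxicity read in the same wells as the CRE-bla HEK293T antagonist assay: after 3 h compound with 0.25 uM NKH477 final and 2 h beta-lactamase substrate, CellTiter-Glo luminescence measured.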

[2] = cAMP Responsive Elements (CRE) small molecule agonists, cell-based qHTS assay: qHTS cell viability counter screen (AID 2060914); also: nearly all actives have a fitted effect of over 50% in size
Summary of the method: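 Luminescence read-out (CellTiter-Glo, 30 min RT) of ATP-based viability in CRE-bla HEK 293T cells, run in the same wells as the β-lactamase reporter assay after 3 h compound treatment at 37 °C.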

SMILES	Potency [1]	Potency [2]	viability change, negative = cytotoxic [1]	activity change, negative = cytotoxicity [2]
CN[C@@H]1[C@@H](O)[C@@H](O[C@@H]2[C@H](O)[C@H](O[C@H]3OC(CN)=CC[C@H]3N)[C@@H](N)C[C@H]2N)OCC1(C)O (stereo not given in full)	inactive	inactive	–	–
C[Si](C)(C)O[Si](C)(C)C	inactive	inactive	–	–
CC(C)(C)CC(=O)OCC(=O)[C@@]1(O)CC[C@H]2[C@@H]3CCC4=CC(=O)C=C[C@]4(C)[C@H]3[C@@H](O)C[C@@]21C	inactive	inactive	–	–
Sc1nc2ccccc2s1	inactive	inactive	–	–
CN(C)CCOC(=O)COc1ccc(Cl)cc1	inactive	inactive	–	–
C=CC(=C)CC/C=C(\C)CCC=C(C)C	–	–	13.3% [at 18.9 µM]	-3.29% [at 18.9 µM]
COc1ccc(-c2coc3cc(O)ccc3c2=O)cc1	inactive	inactive	–	–
CN(C)CCN1CCOCC1	inactive	inactive	–	–
Clc1ccc(C(Cn2ccnc2)OCc2ccsc2Cl)c(Cl)c1 (stereo not given)	inactive	inactive	–	–
COC(OC)(C(=O)c1ccccc1)c1ccccc1	inactive	inactive	–	–
C[C@]12C[C@H](O)[C@H]3[C@@H](CCC4=CC(=O)CC[C@@]43C)[C@@H]1CC[C@@H]2C(=O)CO	inactive	inactive	–	–
CCOCCOCCOC(C)=O	inactive	inactive	–	–
O=C1O[C@H](CO)[C@@H](O)[C@H](O)[C@H]1O	inactive	inactive	–	–
CC(C)C(=O)OCc1cccc(OC(=O)[C@@H]2N3C(=O)[C@@H](NC(=O)Cc4ccccc4)[C@H]3SC2(C)C)c1	inactive	inactive	–	–
CCCC/C=C/C=C\C=O	inactive	inactive	–	–
COS(C)(=O)=O	inactive	inactive	–	–
O=C1N=C(O)CN1/N=C/c1ccc(-c2ccc([N+](=O)[O-])cc2)o1	inactive	inactive	–	–
CCCCC(=O)O[C@]1(C(=O)CO)[C@H](C)C[C@H]2[C@@H]3CCC4=CC(=O)C=C[C@]4(C)[C@@]3(F)[C@@H](O)C[C@@]21C	inactive	inactive	–	–
CC1CCC(CO)CC1 (stereo not given)	inactive	inactive	–	–
CCN(Cc1cccc(S(=O)(=O)O)c1)c1ccccc1	inactive	inactive	–	–
CC(C)COC(=O)c1ccccc1O	inactive	inactive	–	–
O=C(O)CNC(=O)c1ccc([N+](=O)[O-])cc1	inactive	inactive	–	–
CN(C)CCCNCCC#N	inactive	inactive	–	–

SMILES	Potency [1]	Potency [2]	viability change, negative = cytotoxic [1]	activity change, negative = cytotoxicity [2]
OC1C(O)C(O)C(O)C(O)C1O (stereo not given)	inactive	inactive	–	–
CCCCCCCCCCC(CO)CCCCCCCC (stereo not given)	inactive	inactive	–	–
COC1=C(OC)C(=O)C(CCCCCCCCCCO)=C(C)C1=O	inactive	inactive	–	–
CC(=O)OC/C=C(C)/C=C/C=C(C)/C=C/C1=C(C)CCCC1(C)C	inactive	inactive	–	–
C=C(C)C(=O)NCCCN(C)C	inactive	inactive	–	–
Nc1ncnc(Nc2ccccc2)n1	inactive	inactive	–	–
O=C1[C@H]2CCCC[C@H]2C(=O)N1CCCCN1CCN(c2nsc3ccccc23)CC1	inactive	inactive	–	–
Cc1cccc(C)c1NC(=O)CN(CC(=O)O)CC(=O)O	inactive	inactive	–	–
CC(=O)c1ccc(S(=O)(=O)NC(=O)NC2CCCCC2)cc1	inactive	inactive	–	–
Cc1ccc(Nc2c(F)cccc2Cl)c(CC(=O)O)c1	inactive	inactive	–	–
CCNC(=O)[C@@H]1CCCN1C(=O)[C@H](CCCN=C(N)N)NC(=O)[C@H](CC(C)C)NC(=O)CNC(=O)[C@H](Cc1ccc(O)cc1)NC(=O)[C@H](CO)NC(=O)[C@H](Cc1c[nH]c2ccccc12)NC(=O)[C@H](Cc1cnc[nH]1)NC(=O)[C@@H]1CCC(=O)N1	inactive	inactive	–	–
O=Cc1ccc(Cl)c([N+](=O)[O-])c1	inactive	inactive	–	–
COC(=O)CCC(=O)O	inactive	inactive	–	–
C[C@]12C=CC(=O)C=C1CC[C@H]1[C@@H]3C[C@@H](O)[C@](O)(C(=O)CO)[C@@]3(C)C[C@H](O)[C@@]12F	inactive	inactive	–	–
CC(C)OC(=O)c1ccccc1	inactive	inactive	–	–
Clc1cccc(C(c2ccc3nc[nH]c3c2)n2ccnc2)c1 (stereo not given)	inactive	inactive	–	–
Cn1nnc2c(C(N)=O)ncn2c1=O	inactive	inactive	–	–
CCCCNS(=O)(=O)c1ccccc1	inactive	inactive	–	–
C=C(c1ccc(C(=O)O)cc1)c1cc2c(cc1C)C(C)(C)CCC2(C)C	inactive	inactive	–	–
O=C=NCC1CCCC(CN=C=O)C1 (stereo not given)	inactive	inactive	–	–
C=CC/C=C/C/C=C/C/C=C/C	inactive	inactive	–	–
O=C(OOC(=O)c1ccccc1)c1ccccc1	inactive	inactive	–	–
